Structures can show the parent of a compound that is named as a salt. ± gives the standard deviation of the averaged measurements.
Experiments:
Experiment in all cases: growth (OD600 after 10 h); higher = more growth (less inhibition)
[1] = system: E. coli TESEC Alr+ wild-type control; conditions: compound 0.1 mM; raw OD600 reference: median of DMSO wells 0.241, cell-free background 0.041
Procedure: (§1)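 TESEC Mtb Alr E. coli, or the Alr+ wild-type control, in 384-well plates with Prestwick library compounds at 0.1 mM and 1% DMSO, across arabinose induction levels of 1E3 to 1E7 nM. Growth is read as OD600 after 10 h at 37 °C in triplicate biological replicates.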

E. coli TESEC Mtb Alr [2] = conditions: compound 0.1 mM
Procedure: as §1

E. coli TESEC Mtb Asd = conditions: compound 0.1 mM
Procedure: (§2)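 TESEC E. coli strains in which the native enzyme is deleted and replaced by arabinose-inducible Mtb Asd, DapB, CysH or TrpD, each grown in its selective medium. Strains were screened against the Prestwick library at 0.1 mM and 1% DMSO in 384-well format at low and high arabinose induction. Growth is read as OD600 after 10 h in triplicate.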

E. coli TESEC Mtb DapB = conditions: compound 0.1 mM
Procedure: as §2

[3] = system: E. coli TESEC Alr+ wild-type control; conditions: compound 0.1 mM; raw OD600 reference: median of DMSO wells 0.49, cell-free background 0.052
Procedure: (§3)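 TESEC Mtb Alr E. coli (ΔaraC ΔtolC ΔentC Δalr ΔdadX, arabinose-inducible Mtb Alr) or the Alr+ wild-type control strain, grown in defined M9-fructose medium without D-alanine in 96-well plates with Prestwick library compounds at 0.1 mM and 1% DMSO. Low Alr induction is 0.1 µM arabinose and high induction is 10 mM arabinose.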

E. coli TESEC Mtb Alr [4] = conditions: compound 0.1 mM; remark: listed apart in the source
Procedure: as §3

[5] = arabinose 1000 nM, raw OD600 reference: median of DMSO wells 0.294, cell-free background 0.041
[6] = arabinose 10000 nM, raw OD600 reference: median of DMSO wells 0.264, cell-free background 0.041
[7] = arabinose 100000 nM, raw OD600 reference: median of DMSO wells 0.201, cell-free background 0.041
[8] = arabinose 1000000 nM, raw OD600 reference: median of DMSO wells 0.193, cell-free background 0.041
[9] = arabinose 10000000 nM, raw OD600 reference: median of DMSO wells 0.146, cell-free background 0.041
[10] = arabinose induction (level): High, raw OD600 reference: median of DMSO wells 0.331, cell-free background 0.041
[11] = arabinose induction (level): Low, raw OD600 reference: median of DMSO wells 0.417, cell-free background 0.041
[12] = arabinose induction (level): High, raw OD600 reference: median of DMSO wells […], cell-free background 0.041
[13] = arabinose induction (level): Low, raw OD600 reference: median of DMSO wells 0.227, cell-free background 0.041
[14] = arabinose 100 nM, raw OD600 reference: median of DMSO wells 0.413, cell-free background 0.052
[15] = arabinose 10000000 nM, raw OD600 reference: median of DMSO wells […], cell-free background 0.052

SMILES	growth [1]	growth (E. coli TESEC Mtb Alr [2]; [5])	growth (E. coli TESEC Mtb Alr [2]; [6])	growth (E. coli TESEC Mtb Alr [2]; [7])	growth (E. coli TESEC Mtb Alr [2]; [8])	growth (E. coli TESEC Mtb Alr [2]; [9])	growth (E. coli TESEC Mtb Asd; [10])	growth (E. coli TESEC Mtb Asd; [11])	growth (E. coli TESEC Mtb DapB; [12])	growth (E. coli TESEC Mtb DapB; [13])	growth [3]	growth (E. coli TESEC Mtb Alr [4]; [14])	growth (E. coli TESEC Mtb Alr [4]; [15])
O=C1c2cccc(O)c2C(=O)c2c(O)cccc21 [1,8-Dihydroxyanthraquinone]	0.132 ± 0.0039	0.15 ± 0.013	0.0699 ± 0.015	0.138 ± 0.0019	0.0486 ± 0.0032	0.153 ± 0.0021	0.187 ± 0.013	0.147 ± 0.0069	0.189 ± 0.0068	0.255 ± 0.067	0.383 ± 0.011	0.361 ± 0.0048	0.218 ± 0.013
CC(=O)N(CC(O)CO)c1c(I)c(C(=O)NCC(O)CO)c(I)c(C(=O)NCC(O)CO)c1I (configuration not stated) [Iohexol]	0.242 ± 0.011	0.285 ± 0.0098	0.276 ± 0.0072	0.221 ± 0.043	0.195 ± 0.004	0.1422 ± 0.0012	0.35 ± 0.046	0.414 ± 0.056	0.195 ± 0.014	0.201 ± 0.02	0.512 ± 0.11	0.418 ± 0.01	0.343 ± 0.022
OCC(O)CN1CCN(c2ccccc2)CC1 (racemic) [Dropropizine (R,S)]	0.241 ± 0.0033	0.283 ± 0.018	0.255 ± 0.0087	0.228 ± 0.014	0.174 ± 0.0046	0.144 ± 0.0086	0.364 ± 0.032	0.424 ± 0.03	0.2 ± 0.025	0.248 ± 0.026	0.431 ± 0.04	0.404 ± 0.014	0.361 ± 0.022
CCCCOC(=O)c1ccc(O)cc1 [Butylparaben]	0.137 ± 0.0043	0.148 ± 0.0023	0.213 ± 0.0083	0.157 ± 0.0026	0.131 ± 0.0015	0.15 ± 0.0048	0.174 ± 0.0066	0.193 ± 0.017	0.175 ± 0.011	0.2066 ± 0.00083	0.399 ± 0.014	0.376 ± 0.029	0.304 ± 0.019
CC(=O)[C@H]1CC[C@H]2[C@@H]3CC=C4C[C@@H](O)CC[C@]4(C)[C@H]3CC[C@]12C [Pregnenolone]	0.166 ± 0.0078	0.235 ± 0.015	0.239 ± 0.016	0.173 ± 0.029	0.136 ± 0.0035	0.159 ± 0.0019	0.168 ± 0.026	0.343 ± 0.034	0.191 ± 0.0035	0.184 ± 0.009	0.458 ± 0.0056	0.398 ± 0.0084	0.2327 ± 0.0018
CC(C)(Oc1ccc(Cl)cc1)C(=O)O [Clofibric acid]	0.253 ± 0.0056	0.313 ± 0.011	0.256 ± 0.01	0.201 ± 0.015	0.171 ± 0.0038	0.154 ± 0.0039	0.443 ± 0.024	0.442 ± 0.025	0.199 ± 0.016	0.251 ± 0.037	0.547 ± 0.1	0.404 ± 0.011	0.305 ± 0.011
CCN1CCC[C@H]1CNC(=O)c1c(OC)ccc(Br)c1OC [Remoxipride Hydrochloride]	0.256 ± 0.007	0.304 ± 0.016	0.259 ± 0.004	0.192 ± 0.0085	0.184 ± 0.0027	0.136 ± 0.0041	0.288 ± 0.032	0.445 ± 0.015	0.195 ± 0.0092	0.218 ± 0.039	0.588 ± 0.039	0.416 ± 0.017	0.338 ± 0.039
C#C[C@]1(O)CC[C@H]2[C@@H]3CCC4=C(CCC(=O)C4)[C@H]3CC[C@@]21C [Norethynodrel]	0.133 ± 0.013	0.142 ± 0.0092	0.107 ± 0.0051	0.157 ± 0.0071	0.0575 ± 0.0014	0.089 ± 0.0065	0.128 ± 0.016	0.13 ± 0.006	0.149 ± 0.0054	0.17 ± 0.01	0.355 ± 0.005	0.399 ± 0.0064	0.17 ± 0.018
Cc1onc(-c2ccccc2)c1-c1ccc(S(N)(=O)=O)cc1 [Valdecoxib]	0.124 ± 0.0019	0.173 ± 0.0027	0.216 ± 0.029	0.148 ± 0.0053	0.0949 ± 0.0023	0.122 ± 0.0014	0.196 ± 0.038	0.245 ± 0.045	0.178 ± 0.015	0.229 ± 0.022	0.388 ± 0.027	0.4007 ± 0.0035	0.198 ± 0.016
CCC1=C(C)CN(C(=O)NCCc2ccc(S(=O)(=O)NC(=O)N[C@H]3CC[C@H](C)CC3)cc2)C1=O [Glimepiride]	0.247 ± 0.0069	0.299 ± 0.011	0.239 ± 0.0027	0.161 ± 0.0087	0.182 ± 0.004	0.155 ± 0.0053	0.338 ± 0.064	0.439 ± 0.052	0.21 ± 0.012	0.221 ± 0.018	0.434 ± 0.034	0.411 ± 0.0056	0.193 ± 0.014
CC(O)(P(=O)(O)O)P(=O)(O)O [Etidronic acid, disodium salt]	0.261 ± 0.021	0.331 ± 0.0087	0.275 ± 0.0062	0.20943 ± 0.00012	0.184 ± 0.0041	0.159 ± 0.003	0.474 ± 0.015	0.426 ± 0.068	0.216 ± 0.003	0.26 ± 0.015	0.578 ± 0.046	0.415 ± 0.021	0.261 ± 0.056
O=C(Cn1ccnc1[N+](=O)[O-])NCCO [Etanidazole]	0.2444 ± 0.00084	0.306 ± 0.015	0.258 ± 0.0028	0.213 ± 0.0053	0.178 ± 0.0091	0.138 ± 0.0056	0.318 ± 0.027	0.423 ± 0.0082	0.202 ± 0.006	0.232 ± 0.0081	0.471 ± 0.019	0.406 ± 0.012	0.358 ± 0.016
CC[C@H](C)C(=O)O[C@H]1CCC=C2C=C[C@H](C)[C@H](CC[C@@H]3C[C@@H](O)CC(=O)O3)[C@H]21 [Mevastatin]	0.15 ± 0.0081	0.152 ± 0.1	0.166 ± 0.08	0.134 ± 0.0032	0.0515 ± 0.0016	0.0677 ± 0.0034	0.135 ± 0.036	0.148 ± 0.012	0.171 ± 0.054	0.134 ± 0.0085	0.41 ± 0.019	0.406 ± 0.021	0.214 ± 0.028
O=C1c2ccccc2S(=O)(=O)N1CCCCN1CCN(c2ncccn2)CC1 [Ipsapirone]	0.206 ± 0.0034	0.256 ± 0.015	0.249 ± 0.0074	0.171 ± 0.0059	0.154 ± 0.007	0.141 ± 0.0076	0.226 ± 0.048	0.389 ± 0.064	0.205 ± 0.026	0.221 ± 0.021	0.551 ± 0.04	0.4 ± 0.0047	0.313 ± 0.012
